Compound activity deposited in PubChem by several laboratories.
Myeloid diff MLP – compounds promoting myeloid differentiation. actives 1% (n = 360,000). calls only at 10 µM. ER-HoxA9 myeloid progenitors, lysozyme-GFP differentiation, flow cytometry. AID 624256;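 active = normalized GFP-positive differentiation at or above the plate's own cutoff, the solvent-only control mean plus 3 SD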;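 also: cells exposed to compound for four days before flow analysis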
IDE act – IDE (human) activation, cell-based; HEK cells, FAbeta-B cleavage, fluorescence polarization; 0% vehicle, 100% cell-free pure enzyme wells; activation, % at 5.96 µM; actives 0.073% (n = 340,000); AID 493087;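 active = activation above the mean of all tested compounds plus 3 SD, set per screening campaign, cut at about 17% in these data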
CRFBP-R2 agonist – CRF-BP/CRF-R2 complex agonism. HEK293 CRF-R2/CRF-BP, calcium dye fluorescence (FLIPR); percent of saturating CRF peptide response. activation, % at 13.2 µM. actives 0.46% (n = 350,000). AID 588473;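 active = activation of at least 50%, plus an integration ratio under a set limit after plate pattern correction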;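 also: plate controls were neutral control wells without compound for no effect and CRF at EC100 for full effect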
IDE cell inh – inhibits human insulin-degrading enzyme in HEK cells; inhibition, % at 5.59 µM; FAbetaB cleavage, fluorescence polarization; AID 434962; actives 0.41% (n = 320,000); P14735;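 active = percent inhibition above the average of all tested compounds plus 3 SD, set per screening campaign, cut at about 16% in these data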;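 also: IDE supplied by intact live HEK cells; FP after avidin binding of uncleaved biotin substrate so inhibition keeps polarization high; 0% = DMSO wells and 100% = 60 µM reference IDE inhibitor Ii1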
CRFR2-BP antag – blocks CRF-induced signaling of the CRF-BP/CRF-R2 complex | HEK293 CRF-R2/CRF-BP, CRF-induced calcium fluorescence | inhibition, % at 11.8 µM | actives 0.59% (n = 350,000) | AID 588475;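 active = inhibition of the ligand-induced calcium signal above about 50% at the single tested concentration, limit read from the data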
TPT1 inh – inhibitors of Candida albicans tRNA 2'-phosphotransferase TPT1; actives 0.81% (n = 300,000); AID 1962; recombinant caTPT1, FP RNA substrate dephosphorylation; inhibition, % at 5 µM;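 active = inhibition above the mean of all tested compounds plus 3 SD, set per screening campaign, cut at about 24% in these data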;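 also: plate controls were DMSO alone for no effect and ferristatin control at 100 nM for full effect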
caTPT1 confirm – TPT1 (C. albicans) inhibition, confirmation. actives 74% (n = 2,400). shares compounds with TPT1 inh. recombinant caTPT1, fluorescence polarization, RNase T1 coupled. inhibition, % at 5 µM;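 active = inhibition above the primary screen limit, the mean inhibition of all tested compounds plus 3 SD, cut at about 25% in these data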
RNase T1 inh – blocks Aspergillus oryzae RNase T1, a TPT1 counter-screen | RNase T1 cleavage, fluorescence polarization, 1536-well | inhibition, % at 5 µM | shares compounds with TPT1 inh | actives 83% (n = 2,400) | AID 2153;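 active = inhibition above the solvent-only control well mean plus 3 SD, limit set per screening run, cut at about 23% in these data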;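 also: plate controls were DMSO wells with enzyme for no effect and wells without RNase T1 for full effect; inhibitors block cleavage so intact labeled substrate keeps polarization high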
The depositor's hits bear a star; i = inactive; ? = inconclusive; . = not tested or not shown; + = active, no number. This is a sample that favours compounds with a hit; in the whole collection about 2.6% have one here.

SMILES	Myeloid diff MLP	IDE act	CRFBP-R2 agonist	IDE cell inh	CRFR2-BP antag	TPT1 inh	caTPT1 confirm	RNase T1 inh
Oc1ccc2nnc3c(Br)cnn3c2c1	i	-6	146*	15	-64	-63	.	.
COc1cc(-c2nc(-c3ccc(NC(=O)c4ccc5c(c4)OCO5)cc3)no2)cc(OC)c1OC	i	2	6	4	-9	1	.	.
CCn1c(SCC(=O)NNC(=O)c2ccc(OC)cc2)nnc1-c1cccnc1	i	5	1	1	-1	-3	.	.
O=C(O)CNC(=O)CCCn1nnc2ccccc2c1=O	i	0	1	6	12	0	.	.
O=C(CSc1nnc(-c2ccccc2Cl)o1)Nc1ccccn1	i	-4	0	-6	6	2	.	.
Cc1cc(/C=C2/C(=N)N3C(c4ccccc4)=CSC3=NC2=O)c(C)n1-c1ccccc1	i	-2	3	0	21	24*	18	27*
CCc1ccc2c(c1)C1(SC(NC(C)=O)=NN1C(C)=O)C(=O)N2CC (stereo not given)	i	1	0	-2	-2	1	.	.
CN(C)/N=C/C=C1\CC/C(=C\c2ccc(Br)cc2)C1=O	i	-4	-1	3	-9	77*	55*	66*
CN1CCc2c(sc3nc(NN)n(Cc4ccccc4)c(=O)c23)C1	i	7	0	-5	0	38*	46*	54*
Cc1cccc(NS(=O)(=O)c2ccc(C(=O)N3CCCCCC3)cc2)c1C	i	-1	22	-11	-29	2	.	.
COC(=O)CN1C(=S)N(c2ccc(OC)cc2)C(=O)/C1=C/c1ccc(N2CCOCC2)cc1	i	-5	35	16	-49	151*	116*	123*
CN(C)CCNC(=O)/C(=C/c1ccc(-c2ccc(Cl)cc2)o1)NC(=O)c1ccccc1	i	1	1	2	0	41*	8	12
O=C(NNC(=S)NC(=O)c1cccnc1)c1ccc(Cl)cc1	i	1	-2	0	3	6	.	.
Cc1sc2nc(CN3CCOCC3)nc(NS(=O)(=O)c3cc(Cl)ccc3Cl)c2c1C	i	6	-1	1	3	.	.	.
COc1ccc(NC(=O)c2cc(S(=O)(=O)Nc3ccc(OC)cc3)cs2)cc1	i	3	1	0	-11	47*	5	7
COc1cc(CNc2ccc(N3CCCCC3)cc2)ccc1OCC(=O)NC(C)(C)C	i	-1	0	0	-4	1	.	.
O=C1c2ccccc2S(=O)(=O)c2cc(N3CCC(C(=O)N4CCCCC4)CC3)ccc21	.	.	36	15	-23	58*	78*	88*
CSc1nc(-c2ccccc2)nc(SC)c1C(C)=O	i	6	0	1	-7	26*	6	14
COc1cccc(C2CCCCN2Cc2nc(-c3ccc(C)o3)oc2C)c1 (stereo not given)	i	-7	0	3	5	27*	31*	41*
CCCCCc1ccc(C2=NNC(=O)CC2)cc1	i	4	-1	1	3	2	.	.
CCN1CC2=C(OC(N)=C(C#N)C2c2cccs2)/C(=C/c2cccs2)C1 (stereo not given)	i	0	5	11	-6	34*	25*	36*
Cc1cc(SCC(=O)NCC2CCCO2)nc2ccccc12 (stereo not given)	i	-7	8	9	-12	30*	55*	67*
CCOC(=O)c1ccc(NC(=O)NCCc2cnc[nH]2)cc1	i	-1	0	-4	0	0	.	.
O=C(CNC(=O)c1sc2ccccc2c1Cl)NCc1ccc(F)cc1	i	-9	0	8	-3	-1	.	.
COc1cccc(Oc2cnc(N)nc2-c2ccc(OC)cc2O)c1	i	-8	-4	6	-73	-2	.	.
SMILES	Myeloid diff MLP	IDE act	CRFBP-R2 agonist	IDE cell inh	CRFR2-BP antag	TPT1 inh	caTPT1 confirm	RNase T1 inh
COc1cccc(-c2ccc3c(N)c(C(=O)NC4CC4)sc3n2)c1	i	-4	-1	-1	6	-1	.	.
O=[N+]([O-])c1ccc(N/N=C/c2ccccc2)c(F)c1	i	-14	0	14	-103	27*	44*	54*
N#Cc1c(Sc2ncc(C(F)(F)F)cc2Cl)nsc1C/C=N\OCc1ccccc1Br	i	1	2	-2	0	55*	35*	37*
CC(NC(=O)CC1Nc2ccccc2NC1=O)c1ccccc1 (stereo not given)	i	7	1	2	-12	30*	39*	52*
CC1(C(=O)O)CCN1C(=O)c1cccnc1Oc1ccccc1 (stereo not given)	i	.	.	.	.	.	.	.
O=C(CN1C(=O)NC2(CCCC2)C1=O)NCCc1ccc(F)cc1	i	4	0	1	-5	.	.	.
COc1cc(/C=C/C(=O)O)cc(S(=O)(=O)Nc2ccccc2Cl)c1OC	i	2	-5	-4	11	-5	.	.
O=C(CSc1ccccc1)NC1CC1	i	.	-1	.	19	.	.	.
CCOC(=O)C1(CCCc2ccccc2)CCN(C(=O)c2ocnc2C)CC1	i	3	-2	13	-8	-7	.	.
CSc1nnc(C)c(/C=C/Nc2ccc(Cl)cc2)n1	i	-3	36	3	-60	154*	121*	117*
CC[N+](C)(CC)CCOC(=O)C(O)(c1ccccc1)C1CCCCC1 (stereo not given)	?	7	-1	1	-10	0	.	.
COc1ccc(N(CC(=O)NCCSC2CCCCC2)S(C)(=O)=O)c(OC)c1	i	7	-1	-2	-5	6	.	.
CCOC(=O)c1cc(C#N)c(Nc2ccc(C)cc2)nc1C(F)(F)F	i	6	1	3	-13	4	.	.
CCOc1ccccc1C1C(C#N)=C(N)SC(N)=C1C#N	+	-7	3	3	11	82*	56*	67*
CCOCC(=O)Nc1ccc([N+](=O)[O-])cc1OC	i	9	-3	-7	15	36*	3	6
COc1cc(OC)cc(C(C(=O)NCc2ccccc2)N(Cc2ccco2)C(=O)c2ccno2)c1 (stereo not given)	i	1	-2	0	-18	42*	16	25*
COc1ccc(C2CC(c3c(O)cc(C)oc3=O)=NCCS2)c(OC)c1 (stereo not given)	.	-4	5	7	-5	42*	5	12
CCN(C(=O)CN1C(=O)COc2ccc(S(=O)(=O)N3CCCCCC3)cc21)c1cccc(C)c1	i	8	56*	-8	-48	-4	.	.
